Growth data for eight molecules are collected here from PubChem BioAssay (NCI).

Assay in all cases: NCI-60 one-dose screen, 48 h (100 = growth as untreated, 0 = no growth, -100 = all killed)
For one experiment, the system named is NCI-H226 lung. Particulars: 10 µM.
In another experiment the test system is NCI-H322M lung. Particulars: 10 µM.
The test system of a further experiment is HOP-62 NSCLC. Particulars: 10 µM.
The subject of a further experiment is NCI-H460 lung. Particulars: 10 µM.
Another experiment relates to NCI-H522 lung. Particulars: 10 µM.
Another experiment relates to COLO 205 colon. The note with it: 10 µM.
The test system of a further experiment is DU-145 prostate. Particulars: 10 µM.
The next experiment relates to SF-268 CNS. Particulars: 10 µM.
The subject of another experiment is SF-295 CNS. The note with it: 10 µM.
The subject of the next experiment is SF-539 CNS. Particulars: 10 µM.
The subject of the next experiment is UACC-257 melanoma. The note with it: 10 µM.
The next experiment has as its system M14 melanoma. The note with it: 10 µM.
Another experiment has as its system HCT-15 colon. Particulars: 10 µM.
In another experiment the test system is HT29 colon. The note with it: 10 µM.
The subject of a further experiment is SNB-19 CNS. The note with it: 10 µM.
The subject of a further experiment is U251 CNS. The note with it: 10 µM.
The test system of a further experiment is SK-MEL-5 melanoma. Particulars: 10 µM.
A further experiment has as its system UACC-62 melanoma. The note with it: 10 µM.
The subject of the next experiment is SK-MEL-2 melanoma. Particulars: 10 µM.
The test system of another experiment is HL-60(TB) leukemia. The note with it: 10 µM unless noted.

About 83,000 compounds went through this panel and 20% of them were active in at least one assay; those are over-represented in the sample as a whole.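 Cell lines were cultured in 96-well plates, exposed to a single compound concentration, and assessed for percent growth 48 hours later.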 Values without a mark were called inactive. Calls of active or inactive are those of the source. Rule for the calls: active = growth percent below 10; inactive = the rest.

With `C[C@H]1[C@@H](Oc2ccc(-c3cn(-c4ccnc5cc(Cl)ccc45)nn3)cc2)O[C@@H]2OC3(C)CC[C@H]4[C@H](C)CC[C@@H]1[C@@]24OO3`, the growth in the experiment with NCI-H226 lung was 48.2%; in the experiment on NCI-H322M lung, 69.3%; in the experiment on HOP-62 NSCLC it was 46.3%; in the experiment with NCI-H460 lung, 25.3%; in the experiment with NCI-H522 lung, 2.18% (active); with COLO 205 colon it was -50% (active). Besides, the growth was 51.6% in the experiment with DU-145 prostate; 46.3% in the experiment on SF-268 CNS; 37.6% with SF-295 CNS; 30.5% in the experiment on SF-539 CNS; 41.1% with UACC-257 melanoma; 31.8% in the experiment with M14 melanoma. The growth in the experiment with HCT-15 colon is 12.8%; with HT29 colon it was 22.3%; in the experiment on SNB-19 CNS it was 40.4%; in the experiment on U251 CNS, 39.1%; with SK-MEL-5 melanoma, 20.3%; in the experiment on UACC-62 melanoma it was 21.2%. Moreover, the growth in the experiment on SK-MEL-2 melanoma was 7.17% (active); with HL-60(TB) leukemia, 6.05% (active).

In the case of `CC[C@]12C=CCN3CC[C@@]4(c5ccc(OC)cc5N(C)[C@H]4[C@@](O)(C(=O)OC)[C@@H]1OC(=O)CCCC[P+](C1CCCCC1)(C1CCCCC1)C1CCCCC1)[C@@H]32`, the growth was -22% (active) with NCI-H226 lung; 16.1% with NCI-H322M lung; 9.52% (active) with HOP-62 NSCLC; 5.27% (active) with NCI-H460 lung; -71.8% (active) with NCI-H522 lung; -76.6% (active) in the experiment with COLO 205 colon. The growth is 9.57% (active) with DU-145 prostate; -70.5% (active) in the experiment with SF-268 CNS; -19.6% (active) in the experiment on SF-295 CNS; -93.9% (active) in the experiment with SF-539 CNS; -82.1% (active) in the experiment on UACC-257 melanoma; -83.5% (active) in the experiment on M14 melanoma. Further, the growth in the experiment on HCT-15 colon was 75.2%; in the experiment with HT29 colon it was -24% (active); in the experiment with SNB-19 CNS it was -71.1% (active); with U251 CNS, -87.9% (active); in the experiment with SK-MEL-5 melanoma, -96.1% (active); with UACC-62 melanoma it was -96.9% (active). Further, the results for the growth with SK-MEL-2 melanoma and in the experiment with HL-60(TB) leukemia were -88% (active) and -36.7% (active), respectively.

As for `COCCOCCOCCOc1ccc(-n2cc(CCCN(CCNc3ccnc4cc(Cl)ccc34)C(=O)CCC(=O)O[C@@H]3O[C@@H]4OC5(C)CC[C@H]6[C@H](C)CC[C@@H]([C@H]3C)[C@@]46OO5)nn2)cc1`, the growth in the experiment on NCI-H226 lung was 53.5%; in the experiment with NCI-H322M lung, 69.2%; with HOP-62 NSCLC, 61.2%; in the experiment with NCI-H460 lung, 52%; in the experiment on NCI-H522 lung, 1.23% (active); in the experiment on COLO 205 colon, 11.8%. Moreover, the growth is 62% in the experiment on DU-145 prostate; 56.9% in the experiment with SF-268 CNS; 40.5% with SF-295 CNS; 47.4% in the experiment with SF-539 CNS; 13.1% with UACC-257 melanoma; 34.8% in the experiment with M14 melanoma. Also, the growth with HCT-15 colon is 14.2%; in the experiment with HT29 colon it was 20.6%; in the experiment with SNB-19 CNS it was 56.3%; in the experiment on U251 CNS, 46%; in the experiment with SK-MEL-5 melanoma it was -16.4% (active); with UACC-62 melanoma, 37%. Moreover, the growth is 47.9% in the experiment on SK-MEL-2 melanoma and -27.5% (active) in the experiment with HL-60(TB) leukemia.

As for `O=C(/C=C/c1ccco1)c1nc2ccccc2n1Cc1ccc(F)cc1`, the growth was 77.9% in the experiment on NCI-H226 lung; 79.2% in the experiment with NCI-H322M lung; 87.6% with HOP-62 NSCLC; 70.9% in the experiment with NCI-H460 lung; 62.1% in the experiment with NCI-H522 lung; 81.9% in the experiment on COLO 205 colon. Besides, the growth in the experiment on DU-145 prostate is 56.6%; in the experiment with SF-268 CNS it was 63.4%; with SF-295 CNS it was 76%; with SF-539 CNS it was 64.6%; with UACC-257 melanoma, 62.7%; with M14 melanoma, 88.2%. In addition, the growth in the experiment with HCT-15 colon is 32.3%; in the experiment with HT29 colon, 68%; in the experiment with SNB-19 CNS, 77.7%; in the experiment on U251 CNS, 40.9%; in the experiment on SK-MEL-5 melanoma, 86.5%; in the experiment with UACC-62 melanoma, 45.4%. Also, the growth in the experiment with SK-MEL-2 melanoma is 69.9%; in the experiment on HL-60(TB) leukemia it was 15.8%.

In the case of `CC12OOC(C)(OO1)C2CCC(=O)NCCNc1ccnc2cc(Cl)ccc12` (stereo not given), the growth in the experiment on NCI-H226 lung was 93.7%; in the experiment on NCI-H322M lung, 97.4%; in the experiment on HOP-62 NSCLC, 89.9%; with NCI-H460 lung, 101%; with NCI-H522 lung, -61.6% (active); with COLO 205 colon, 73%. Also, the growth in the experiment on DU-145 prostate is 104%; in the experiment with SF-268 CNS, 95.6%; with SF-295 CNS, 91.1%; with SF-539 CNS it was 102%; in the experiment with UACC-257 melanoma, 112%; in the experiment on M14 melanoma it was 105%. Besides, the growth in the experiment with HCT-15 colon was 95.2%; in the experiment with HT29 colon it was 105%; in the experiment on SNB-19 CNS, 98.2%; in the experiment with U251 CNS, 110%; in the experiment on SK-MEL-5 melanoma it was 93.9%; with UACC-62 melanoma, 91.8%. For the same molecule, the growth is 105% with SK-MEL-2 melanoma and 88.9% with HL-60(TB) leukemia.

Regarding `O=C(NC([Se])=NC1CCCCC1)c1ccccc1`, the growth in the experiment on NCI-H226 lung was 58.7%; in the experiment on NCI-H322M lung, 4.78% (active); with HOP-62 NSCLC it was 15.3%; in the experiment with NCI-H460 lung, 11.6%; in the experiment on NCI-H522 lung it was -30.9% (active); in the experiment on COLO 205 colon it was 49.2%. The growth is 46.2% in the experiment with DU-145 prostate; 96.2% in the experiment with SF-268 CNS; 8.53% (active) with SF-295 CNS; 14.3% in the experiment on SF-539 CNS; 30.8% with UACC-257 melanoma; 69.8% with M14 melanoma. Further, the growth with HCT-15 colon is 44%; in the experiment on HT29 colon it was 29.7%; in the experiment on SNB-19 CNS it was 24.6%; in the experiment on U251 CNS, 49.2%; in the experiment with SK-MEL-5 melanoma it was 18%; in the experiment with UACC-62 melanoma, 9.12% (active). The growth with SK-MEL-2 melanoma is -2.88% (active); in the experiment with HL-60(TB) leukemia, 16%.

Regarding `CC(C)N=C([Se])NC(=O)c1ccccc1`, the growth in the experiment with NCI-H226 lung is -33.5% (active); with NCI-H322M lung it was -3.38% (active); in the experiment with HOP-62 NSCLC, 8.36% (active); in the experiment on NCI-H460 lung, -25.8% (active); in the experiment on NCI-H522 lung, -77.7% (active); with COLO 205 colon, -11.7% (active). For the same molecule, the growth in the experiment with DU-145 prostate was -74.6% (active); with SF-268 CNS, 14.3%; in the experiment on SF-295 CNS, -23.9% (active); with SF-539 CNS, -82.9% (active); in the experiment with UACC-257 melanoma, -36.2% (active); in the experiment on M14 melanoma, -65.2% (active). Moreover, the growth in the experiment with HCT-15 colon was 1.65% (active); with HT29 colon it was 12.5%; with SNB-19 CNS it was 11.4%; in the experiment on U251 CNS it was -59.4% (active); with SK-MEL-5 melanoma it was -57.1% (active); in the experiment on UACC-62 melanoma it was -35.3% (active). The values for the growth in the experiment on SK-MEL-2 melanoma and in the experiment with HL-60(TB) leukemia were -40% (active) and -15.4% (active), respectively.

`O=C(/C=C/c1ccccc1)c1nc2ccccc2n1Cc1ccc(Br)cc1`: the growth in the experiment on NCI-H226 lung was -71% (active); in the experiment on NCI-H322M lung, -6.79% (active); in the experiment on HOP-62 NSCLC it was -68% (active); in the experiment with NCI-H460 lung it was -47% (active); with NCI-H522 lung it was -73.8% (active); with COLO 205 colon, -74.7% (active). Also, the growth with DU-145 prostate was -48.3% (active); in the experiment with SF-268 CNS, 3.91% (active); with SF-295 CNS it was -71.9% (active); in the experiment on SF-539 CNS, -93.4% (active); in the experiment on UACC-257 melanoma it was -51.1% (active); with M14 melanoma, -51.8% (active). The growth is -70.3% (active) in the experiment with HCT-15 colon; -60.3% (active) in the experiment on HT29 colon; -90.1% (active) in the experiment on SNB-19 CNS; -92.9% (active) in the experiment on U251 CNS; -57% (active) in the experiment with SK-MEL-5 melanoma; -94.2% (active) in the experiment with UACC-62 melanoma. Further, the growth with SK-MEL-2 melanoma was -51.1% (active); in the experiment with HL-60(TB) leukemia, -14.4% (active).
